# Assay results taken from the supplement of paper PMC11219838.
# Unmarked numbers belong to inactive results.
# Columns and labels:
# Meloidogyne hapla J2 = experiment: proportion of mobile M. hapla J2 relative to DMSO control (fraction of DMSO control); higher = more viable, less nematicidal, active = 0.7 or less; settings: 60 µM; 5 days; temperature: 20 °C
# Outline: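 Compound was pinned to 60 µM final (0.6% v/v DMSO) into 96-well wells, each holding about 25 M. hapla J2 in distilled water. Plates were sealed and shaken for 5 days at 20 °C and 200 rpm, then given 2 µL 1 M NaOH per well. Microscopic mobility scores were normalised to the mean of the plate's own DMSO wells, eight per plate, with two biological replicates averaged.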
# Ditylenchus dipsaci = experiment: proportion of mobile D. dipsaci (mixed stage) relative to DMSO control (fraction of DMSO control); higher = more viable, less nematicidal, active = 0.86 or less; extreme values may be limits of the assay; settings: 60 µM; 5 days; temperature: 20 °C
# Outline: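 Mobility values are relative to DMSO controls and are averages of two biological replicates. For each well of a 96-well plate, about 20 D. dipsaci worms, grown on pea plants in Gamborg B-5 agar and funnel-extracted into water, were dispensed in distilled water. Plates received pinned compound at 60 µM final with 0.6% v/v DMSO and were sealed and shaken at 200 rpm for 5 days at 20 °C before 2 µL 1 M NaOH was added and mobile worms were scored by microscope.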
SMILES,proportion of mobile M. hapla J2 (Meloidogyne hapla J2),proportion of mobile D. dipsaci (Ditylenchus dipsaci)
Clc1ccc(OCc2nc(-c3ccncc3)no2)cc1,0.749,1
Cc1ccccc1OCc1nc(-c2ccccc2)no1,0.821,1
Fc1ccc(-c2noc(COc3ccccc3Cl)n2)cc1,1.03,1
Cn1cc(C(=O)CSc2nnc(-c3cccc(Cl)c3)o2)c2ccccc21,0.999,1
COc1ccc(-c2nnc(SCC(=O)Nc3cc(Cl)ccc3C)o2)cc1,0.904,1
Cc1ccccc1-c1nc(-c2cccc(NC(=O)c3cccs3)c2)no1,0.959,1
CCOc1ccccc1-c1nc(-c2ccc(Cl)cc2)no1,0.856,1
C#CCOc1ccc(-c2nc(-c3ccccc3)no2)cc1,1.06,1
O=C(CSc1nnc(-c2ccc(Br)cc2)o1)N1CCCCCC1,0.844,1
Brc1cccc(-c2nc(-c3ccccc3)no2)c1,1.02,1
O=C(CSc1nnc(-c2cccc(Br)c2)o1)NC1CCCCC1,0.778,1
Cc1ccc(-c2nnc(SCC(=O)Nc3ccc(F)cc3)o2)cc1,1.04,1
c1csc(-c2nnc(-c3cccs3)o2)c1,0.754,0.769 (active)
Brc1ccc(-c2nc(-c3ccccc3)no2)cc1,1,1
CCOc1nc(-c2ccc(C)cc2)ccc1-c1noc(-c2ccncc2)n1,0.901,1
c1cncc(-c2noc(COc3cccc4ccccc34)n2)c1,0.991,1
COc1nc(C)ccc1-c1noc(-c2ccc(C)cc2)n1,0.926,1
O=C(CSc1nnc(-c2cccc(Cl)c2)o1)N1CCCCC1,1,1
CCOc1ccccc1-c1nnc(SCC(=O)Nc2nccs2)o1,0.739,1
CNC(=O)c1ccccc1-c1nc(-c2ccc(F)cc2)no1,0.987,1
c1ccc(OCc2nc(-c3cccs3)no2)cc1,0.652 (active),1
O=C(CSc1nnc(-c2ccccc2)o1)N1CCc2ccccc21,0.993,1
O=C(CSc1nnc(-c2cccc(Cl)c2)o1)Nc1nccs1,0.894,1
